The whole screen tested about 1,500 compounds, of which about 460 (31%) were called active.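 How the source made its calls: active means viability at or below 80% at any tested concentration, marking the compound as toxic; inactive means the rest.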 Only a sample is shown. Results with a measured potency or affinity are listed apart.
Assay: viability loss in THP-1 monocytes – THP-1 cells, cytotoxicity control for Vif-APOBEC3G degradation inhibitor project, dose response (AID 1117359)
Conditions: THP-1 viability, CellTiter-Glo luminescence, 72 h; series mostly up to 40 µM

Row | Compound | outcome
1 | CC1CCC/C(=C\Nc2ccc(O)cc2)C1=O (centres undefined) | inactive
2 | CCC1CCC2(CC1)NC(=O)N(CC(=O)Nc1ccc(OC)c(Cl)c1)C2=O (centres undefined) | inactive
3 | C=C(C)C(=O)Nc1cccc(C2=NOC3(C2)C[C@H](C(N)=O)N(C(=O)COc2ccc(Cl)cc2)C3)c1 (some centres undefined) | inactive
4 | Cc1nc2nc(-c3ccco3)nn2c(C)c1Cl | inactive
5 | O=S(=O)(O)c1cc(O)c2ccc(Nc3ccccc3)cc2c1 | inactive
6 | CC(=O)Nc1ccc(N=Nc2ccccc2)cc1 | inactive
7 | CCn1c(SC(C)C(=O)O)nc2sc3c(c2c1=O)CCC3 (centres undefined) | inactive
8 | COc1ccc(N/N=C(\C#N)C(=N)SCc2ccccc2)cc1 | inactive
9 | CC(=O)c1ccccc1NC(=O)COC(=O)CN1C(=O)C2CCCCC2C1=O (centres undefined) | inactive
10 | Cc1cc2cc3c(=O)[nH]c(=O)nc-3n(CC(O)C(O)C(O)CO)c2cc1C (centres undefined) | inactive
11 | CN(CCO)CC(O)CN(c1ccccc1)c1ccccc1 (centres undefined) | inactive
12 | Oc1cc2c(cc1O)[C@H]1c3ccc(O)c(O)c3OC[C@@]1(O)C2 | inactive
13 | C(=C\c1ccco1)/c1ccc2ccccc2n1 | inactive
14 | O=C(O)c1ccc(-n2cccc2/C=C2/NC(=O)N(c3cccc(Cl)c3)C2=O)cc1 | inactive
15 | O=C(O)c1ccc(-n2cccc2/C=C2/NC(=O)N(c3ccccc3)C2=O)cc1 | inactive
16 | COc1ccc(CCN2CC(C(=O)NCC(c3ccccc3)N(C)C)CC2=O)cc1OC (centres undefined) | inactive
17 | CN1CCN(C(=O)c2ccc(N(C)S(=O)(=O)c3cccs3)cc2)CC1 | inactive
18 | Cc1c(O)cc2c(c1O)C(=O)CC(c1ccc(O)cc1)O2 (centres undefined) | inactive
19 | COC1=CC(=O)C(C2CC(=O)c3c(O)cc(O)cc3O2)=CC1=O (centres undefined) | inactive
20 | C(=N\Nc1nncn1/N=C/c1ccco1)/c1ccco1 | inactive
21 | Cn1c(=O)c2c(ncn2CC(=O)N/N=C/C=C/c2ccco2)n(C)c1=O | inactive
22 | Cn1c2ccccc2c2ccc3c(c21)C(=O)C=CC3=O | inactive
23 | COc1ccc2[nH]c(C(=O)O)c(CCN3C(=O)c4cccc([N+](=O)[O-])c4C3=O)c2c1 | inactive

Row | Compound | outcome
24 | COc1ccc(N2CCN(CC(=O)c3c(C)n(C)c4ccc(OC)cc34)CC2)cc1 | inactive
25 | Cc1ccc(N=Nc2ccc(N)cc2C)c(S(N)(=O)=O)c1 | inactive
26 | O=C1CNC(=O)/C1=C/c1ccc(Br)cc1 | inactive
27 | O=C(COC(=O)c1ccc(O)cc1O)NNC(=O)c1cccs1 | inactive
28 | CC[n+]1ccc(C)c2cc(P(=O)(c3ccccc3)c3ccccc3)ccc21 | inactive
29 | Cc1ccc(S(=O)(=O)n2ccc(=O)[nH]2)cc1 | inactive
30 | O=C(CCS(=O)(=O)c1ccc(Br)cc1)NC1CCCC1 | inactive
31 | Cc1cc(NS(=O)(=O)c2cc(Cl)sc2Cl)no1 | inactive
32 | Cc1cc(O)cc(O)c1C(=O)Cc1cnn(-c2ccccc2)c1 | inactive
33 | CCC1=C2CC[C@H]3C(=O)NC(=O)[C@H]3[C@H]2[C@@]2(Cc3ccccc3)C(=NCC(=O)OC)OC(=O)N2C1=O | inactive
34 | CCN(CC)S(=O)(=O)c1cccc(NN=c2c(=O)c3ccccc3c2=O)c1 | inactive
35 | CCc1ccc2c(c1)cc(C)c1nnc(SCC(=O)Nc3cc(OC)c(OC)cc3C(=O)O)n12 | inactive
36 | COC/C=C/C1=CC2=CC(=O)C(C)(OC(=O)c3cnc4ccccc4n3)C(=O)C2=CN1c1ccccc1 (centres undefined) | inactive
37 | Nc1ccc2c(O)cc(S(=O)(=O)O)cc2c1 | inactive
38 | CCOC(=O)C1CCN(c2ncnc3cc(OC)c(OC)cc23)CC1 | inactive
39 | O=C(O)C1OC(Oc2c(-c3ccc(O)c(O)c3)oc3cc(O)cc(O)c3c2=O)C(O)C(O)C1O (centres undefined) | inactive
40 | COC(=O)C1=C(O)/C(=C\c2ccc(CNC(=O)C(=O)Nc3ccc(C)cc3)o2)N=C1C | inactive
41 | CC(Sc1nnc(C2CC2)n1C)C(=O)Nc1ccc(N2CCOCC2)cc1 (centres undefined) | inactive
42 | CC1=C(C#N)C(=O)N(C2CCS(=O)(=O)C2)C(=O)/C1=C\c1ccco1 (centres undefined) | inactive
43 | O=C1c2ccccc2C(=O)N1/N=C/c1ccc(O)c(O)c1O | inactive
44 | Nc1ccc(Nc2ccccc2)c(S(=O)(=O)O)c1 | inactive
45 | Cc1ccc(NC(=O)COc2ccc(/C=N/NC(=O)CSCc3ccccc3)cc2)cc1 | inactive
46 | CCCCC1=CC2=CC(=O)C(C)(OC(=O)c3cnc4ccccc4n3)C(=O)C2=CO1 (centres undefined) | inactive

Row | Compound | outcome
47 | c1cnc(N2CCN(c3cnccn3)CC2)nc1 | inactive
48 | COc1ccc(CN2CCNC(=O)C2CC(=O)NC2CCCC2)cc1OC (centres undefined) | inactive
49 | CCN(CC)S(=O)(=O)c1ccc(C(=O)NCc2n[nH]c(=S)n2-c2ccccc2OC)cc1 | inactive
50 | Cc1ccc2c(c1)NC(=O)c1cc([N+](=O)[O-])ccc1O2 | inactive
51 | NS(=O)(=O)c1ccc(NC(=O)COC(=O)CC2Sc3ccccc3NC2=O)cc1 (centres undefined) | inactive
52 | CCOC(=O)c1ccc(NS(=O)(=O)c2ccc3oc(=O)[nH]c3c2)cc1 | inactive
53 | COC(=O)c1ccc(C(=O)OC)c(NC(=O)Cc2cccs2)c1 | inactive
54 | COc1ccc(CCNC(=O)/C=C/c2ccco2)cc1 | inactive
55 | CC[C@H](C)[C@H](NC(N)=O)C(=O)NCCc1ccc(OC)cc1 | inactive
56 | Nc1ccc(Oc2ncccn2)cc1 | inactive
57 | CCOC(=O)c1[nH]nc(-c2c(O)cc(C)cc2O)c1-c1csc(C)n1 | inactive
58 | O=C(Nc1ccccc1)c1ccc(S(=O)(=O)N(CCO)CCO)cc1 | inactive
59 | CC(C)OCCCNC(=O)c1cccs1 | inactive
60 | CC(C)CN1C(=O)c2ccc(C(=O)Nc3ccc(O)cc3C(=O)O)cc2C1=O | inactive
61 | CS(=O)(=O)c1ccc(Cl)c(NC(=O)COC(=O)COc2ccc3c(c2)CCC3)c1 | inactive
62 | CCOc1ccc(NC(=O)CCS(=O)(=O)c2ccc(Br)cc2)cc1 | inactive
63 | Cc1nccn1CC(=O)N/N=C/c1ccc(O)c(O)c1 | inactive
64 | Cc1ccsc1C=Nc1ccc(O)cc1 | inactive
65 | Oc1ccc(N=Cc2sc3ccccc3c2Cl)cc1 | inactive
66 | NC(=S)N=Nc1c(O)cc(O)c2[nH]c(=O)ccc12 | inactive
67 | Cc1n[nH]c(=S)n(NC(=O)/C=C/C(=O)Nn2c(=S)[nH]nc(C)c2=O)c1=O | inactive
68 | CCN(CC)C(=O)NCc1c(C)cc(C)cc1C | inactive
69 | CCOC(=O)C(=O)Cc1cccnn1 | inactive

Row | Compound | outcome
70 | CC(=O)c1ccc(S(=O)(=O)Nc2cccc(-n3cnnn3)c2)cc1 | inactive
71 | CC1CCC(NC(=O)CCS(=O)(=O)c2ccc3c(c2)CCN3C(=O)C2CC2)CC1 (centres undefined) | inactive
72 | CCc1ccc(-c2nc(SCC(=O)c3c(N)n(C4CC4)c(=O)[nH]c3=O)n[nH]2)cc1 | inactive
73 | COCCn1c(SCC(=O)N2CCC(C)CC2)nc2c([nH]c3ccccc32)c1=O | inactive
74 | O=C(c1ccc2nc(-c3ccco3)c(-c3ccco3)nc2c1)N1CCN(c2ncccn2)CC1 | inactive
75 | N#Cc1ccccc1S(=O)(=O)N1CCN(C(=O)CN2CCCC2c2cccs2)CC1 (centres undefined) | inactive
76 | Cc1ccccc1OCC(=O)OCC(=O)c1ccc(OC(=O)c2ccccc2)cc1 | inactive
77 | Cc1cc(C(=O)NNC(=O)CCC2CCCCC2)c(C)o1 | inactive
78 | COc1ccccc1OCC(=O)NCC1CCCN(Cc2cnn(C(C)C)c2)C1 (centres undefined) | inactive
79 | CCOc1ccc(N(CC(=O)NCCC2=CCCCC2)S(=O)(=O)c2ccccc2)cc1 | inactive
80 | O=C(c1cc(COc2cccc3cccnc23)on1)N1CCC[C@H]1CO | inactive
81 | CC(Oc1cccc2cccnc12)C(=O)N/N=C/c1ccc2c(c1)OCO2 (centres undefined) | inactive
82 | CC(=O)Nc1ccc(NC(=O)CN(c2cccc(C(C)=O)c2)S(C)(=O)=O)cc1 | inactive
83 | COc1ccc(-n2c(Cc3cccn3C)nnc2SCC(=O)Nc2ccccc2)cc1 | inactive
84 | CCOC(=O)c1cc2c(n(-c3ccccc3)c1=O)CC(C)(C)CC2=O | inactive
85 | Cn1c(N)c(C(=O)CCl)c(=O)n(Cc2ccccc2)c1=O | inactive
86 | O=C(O)c1cc(-c2ccccc2)on1 | inactive
87 | CN1CCN(C(CNC(=O)c2ccc(Br)o2)c2ccc(F)cc2)CC1 (centres undefined) | inactive
88 | CC(NC(=O)CSc1nnc2n1CCCCC2)c1ccccc1Cl (centres undefined) | inactive
89 | COc1cc(CN2CCNC(=O)C2CC(=O)N(Cc2nccn2C)C(C)C)cc(OC)c1 (centres undefined) | inactive

From PubChem BioAssay AID1117359 (Southern Research Institute, 2015)
